For 27 compounds, Potency results are on record in PubChem BioAssay (NCATS).

For assay [1], the target named is Cytochrome P450 2D6 (Homo sapiens) (UniProt P10635). The experiment in a line: Cytochrome P450 family 2 subfamily D member 6 (CYP2D6) small molecule antagonists: luciferase biochemical (cell-free) qHTS assay (AID 1645840). Also: nearly all actives have a fitted effect of over 55% in size. A digest of the protocol:
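P450-Glo CYP2D6 system: proluciferin substrate converted by enzyme to luciferin, read by luminescence proportional to activity. Enzyme-substrate mix with compound 10 min at room temperature, then NADPH regeneration 1 h before detection reagent.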
(Quantitative high-throughput screening tests each substance at several concentrations.)

The target in assay [2] is Cytochrome P450 2C9 (Homo sapiens) (UniProt P11712). Nature of the assay: Cytochrome P450 family 2 subfamily C member 9 (CYP2C9) small molecule antagonists: luciferase biochemical (cell-free) qHTS assay (AID 1645842). Also: nearly all actives have a fitted effect of over 55% in size. The method, boiled down:
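P450-Glo CYP2C9 system: proluciferin substrate with enzyme in mix containing 0.4% BSA, 10 min at room temperature, then NADPH regeneration solution added and incubated 1 h at 37C. Detection reagent stopped reaction; luminescence read after 20 min as RLU.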

For assay [3], the target named is N-terminal Xaa-Pro-Lys N-methyltransferase 1 (Homo sapiens) (UniProt Q9BV86). Nature of the assay: Confirmatory qHTS for Inhibitors of N-terminal methyltransferase 1 (NTMT1): MTaseGlo Assay (AID 1645874; active = well fitted curve in the direction sought with a large enough effect; an effect the other way counts as inactive or inconclusive; also: nearly all actives have a fitted effect of over 65% in size). The method, boiled down: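 SPKRIA peptide at 1 uM was methylated by 125 nM NTMT1 using 100 uM SAM over 30 min at room temperature, following a 15 min compound preincubation. Product SAH was detected luminescently.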

Assay [4] is described as follows: Primary qHTS for inhibitors of nuclear receptor binding SET domain protein 2 (NSD2) in an isogenic RCH-ACV NSD2 p.E1099K mutant (9B) (AID 1645876; active = well fitted curve in the direction sought with a large enough effect; an effect the other way counts as inactive or inconclusive; also: nearly all actives have a fitted effect of over 70% in size).
A short description of assay [5]: Primary qHTS for inhibitors of nuclear receptor binding SET domain protein 2 (NSD2) in an RCH-ACV wild type WT cells (2C) (AID 1645877; active = well fitted curve in the direction sought with a large enough effect; an effect the other way counts as inactive or inconclusive; also: nearly all actives have a fitted effect of over 70% in size).

Results filed as inconclusive are left out. Active and inactive are the calls of the source. Unless noted, calls follow the shape of the dose curve; as a rule, active = well fitted curve in the direction sought with a large enough effect in the repeat runs; inconclusive = weak or mixed curves; inactive = no such curve, though single readings can be large; an effect the other way counts as inactive or inconclusive.
Potency is read from the fitted curve at half-maximal effect.

Cytochrome P450 2D6 (Homo sapiens), sequence (P10635 whole entry, looked up): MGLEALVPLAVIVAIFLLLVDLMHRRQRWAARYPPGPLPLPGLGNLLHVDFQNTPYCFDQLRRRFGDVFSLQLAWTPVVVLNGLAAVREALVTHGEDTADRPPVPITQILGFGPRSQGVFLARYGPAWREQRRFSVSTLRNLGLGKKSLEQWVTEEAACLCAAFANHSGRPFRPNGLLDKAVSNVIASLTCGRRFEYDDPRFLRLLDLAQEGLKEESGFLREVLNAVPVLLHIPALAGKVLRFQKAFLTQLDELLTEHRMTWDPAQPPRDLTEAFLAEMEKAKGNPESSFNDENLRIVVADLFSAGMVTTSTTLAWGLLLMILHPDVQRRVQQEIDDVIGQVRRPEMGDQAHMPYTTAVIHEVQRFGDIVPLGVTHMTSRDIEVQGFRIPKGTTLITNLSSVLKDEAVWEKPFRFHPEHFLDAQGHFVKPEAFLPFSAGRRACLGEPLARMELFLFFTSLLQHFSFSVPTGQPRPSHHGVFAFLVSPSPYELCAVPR
Cytochrome P450 2C9 (Homo sapiens), sequence (P11712 whole entry, looked up): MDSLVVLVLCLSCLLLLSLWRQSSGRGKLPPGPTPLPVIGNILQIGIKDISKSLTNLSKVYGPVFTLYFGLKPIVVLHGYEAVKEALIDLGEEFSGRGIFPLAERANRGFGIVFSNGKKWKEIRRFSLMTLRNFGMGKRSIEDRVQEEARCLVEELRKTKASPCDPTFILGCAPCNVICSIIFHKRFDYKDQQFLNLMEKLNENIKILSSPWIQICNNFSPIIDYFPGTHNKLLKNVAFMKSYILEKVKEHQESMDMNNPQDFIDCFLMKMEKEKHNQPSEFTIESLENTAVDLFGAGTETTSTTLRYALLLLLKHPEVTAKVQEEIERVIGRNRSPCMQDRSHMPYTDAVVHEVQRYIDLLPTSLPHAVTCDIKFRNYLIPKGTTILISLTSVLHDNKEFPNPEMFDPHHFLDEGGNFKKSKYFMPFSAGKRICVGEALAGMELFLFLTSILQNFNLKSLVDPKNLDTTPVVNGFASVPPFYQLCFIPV
N-terminal Xaa-Pro-Lys N-methyltransferase 1 (Homo sapiens), sequence (Q9BV86 whole entry, looked up): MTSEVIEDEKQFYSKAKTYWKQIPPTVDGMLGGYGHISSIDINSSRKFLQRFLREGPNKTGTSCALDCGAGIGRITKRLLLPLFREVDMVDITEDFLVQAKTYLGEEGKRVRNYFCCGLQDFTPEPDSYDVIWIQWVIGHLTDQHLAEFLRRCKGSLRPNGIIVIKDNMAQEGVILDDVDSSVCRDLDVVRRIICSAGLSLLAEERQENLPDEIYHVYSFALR

As to `COc1cc2c(Nc3cc(F)c(Cl)c(Cl)c3)ncnc2cc1OCC1CCCN(C)CCC1`, the Potency in assay [1] is 16.9 µM (active); in assay [2], 19 µM (active); in assay [3], 31.6 µM (active); in assay [4] it was 3.25 µM (active); in assay [5], 5.15 µM (active).

`O=S(=O)(Cc1ccccc1)Nc1ccc(-c2ccc3c(cnn3-c3ccc(F)cc3)c2)c(C(F)(F)F)c1`: the Potency entry in assay [1] and in assay [3] was “inactive” in each case. Also, the Potency was 6.01 µM (active) in assay [2], 18.3 µM (active) in assay [4] and 0.183 µM (active) in assay [5].

For `CC(C)S(=O)(=O)NC[C@H](C)c1ccc(-c2ccc(CCNS(C)(=O)=O)cc2)cc1`, in assay [1], the Potency entry was “inactive”. The Potency is 10.7 µM (active) in assay [2] and 6.49 µM (active) in assay [4].

With `N#Cc1ccc2ncnc(NCCc3ccccc3)c2c1`, the Potency in assay [1] is 15.1 µM (active); in assay [2], 26.8 µM (active); in assay [4], 6.49 µM (active).

`CCO[C@H]1CN(C2CCC(O)(c3ccc4c(c3)OCO4)CC2)C[C@@H]1NC(=O)CNC(=O)c1cccc(C(F)(F)F)c1` (stereo partly specified): the Potency in assay [1] was 3.38 µM (active); in assay [2], 12 µM (active). For the same compound, in assay [4], the Potency result was “inactive”.

Consider `COC(=O)C(Cc1ccc(OCCn2c(=O)sc3cc(C(=O)c4ccccc4)ccc32)cc1)C(=O)OC`, for which the Potency result in assay [1], in assay [4] and in assay [5] was “inactive” throughout. Moreover, in assay [2], the Potency is 2.13 µM (active).

For `Cc1ccc(F)cc1S(=O)(=O)N[C@@H]1CCN(Cc2ccc(OC(C)C)cc2)C1`, the values for the Potency in assay [1], in assay [2] and in assay [4] were 0.0169 µM (active), 6.01 µM (active) and 16.3 µM (active), respectively.

Take `N#Cc1cc(-c2ccnc(Nc3ccc(N4CCOCC4)cc3)n2)ccc1OC1CCOCC1`: the Potency result in assay [1] was “inactive”. In addition, the Potency in assay [2] is 2.13 µM (active); in assay [4] it was 1.45 µM (active).

On to `COc1cc(Br)c(S(=O)(=O)Nc2ccc(Cl)c(O[C@@H]3CCN(C)C3)c2)cc1OC`, for which the Potency in assay [1] was 15.1 µM (active); in assay [2], 10.7 µM (active); in assay [4] it was 12.9 µM (active).

On to `CC[C@H]1CN(c2nc(N)c(C(N)=O)nc2Cl)CCN1C1CCN(Cc2ccc(Cl)cc2)CC1`, for which the Potency was 12 µM (active) in assay [1] and 7.56 µM (active) in assay [2]. The Potency result in assay [4] and in assay [5] was “inactive” throughout.

For `C=C(C)[C@@H]1CC=C(COC(=O)NC(=O)c2ncn3c(=O)n(C)nnc23)CC1`, the Potency entry in assay [1], in assay [2] and in assay [4] was “inactive” each time.

For the compound `CN(C)C(=O)Nc1cccc(-c2ccc(N(C)C)cc2)c1`, the Potency in assay [1] was 21.3 µM (active); in assay [2], 23.9 µM (active). The Potency result in assay [4] and in assay [5] was “inactive” each time.

Turning to `O=c1cc(N2CCN(c3cccc(C(F)(F)F)c3)CC2)[nH]c(=O)n1C1CCCCC1`, the Potency result in assay [1] and in assay [4] was “inactive” each time. For the same compound, the Potency in assay [2] is 3.01 µM (active).

Consider `COC(=O)c1cc(Br)cnc1N1CCC(NC2CCCCC2)C(O)C1` (stereo unspecified), for which the Potency in assay [1] was 0.019 µM (active). For the same compound, the Potency result in assay [2] and in assay [4] was “inactive” throughout.

Consider `COC1CCN(C(=O)c2cc(Cc3n[nH]c(=O)c4ccccc34)ccc2F)CC1`, for which, in assay [1], the Potency entry was “inactive”. The Potency in assay [2] is 23.9 µM (active); in assay [4] it was 13.2 µM (active).

Consider `CC(C)c1ccc(-c2cc(=O)c3ccccc3o2)cc1`, for which the Potency in assay [1] is 15.1 µM (active); in assay [2], 5.35 µM (active); in assay [4], 23 µM (active).

For `O=C(NC1(c2ccccc2)CC1)c1c(CN2CCC(N3CCCCC3)CC2)c(-c2cccc(C(F)(F)F)c2)nc2cc(Br)ccc12`, the Potency in assay [1] was 4.77 µM (active); in assay [2], 23.9 µM (active); in assay [4] it was 12.9 µM (active).

In the case of `COc1ccccc1N1CCN(CC(C(=O)NC(C)(C)C)c2ccccc2)CC1` (stereo unspecified), the Potency was 1.69 µM (active) in assay [1] and 12 µM (active) in assay [2]. For the same compound, in assay [4], the Potency result is “inactive”.

`Cc1c(NC(=O)c2cc3c(s2)CCCC3)cccc1-c1cn(C)c(=O)c(Nc2ccc(C3C(=O)N(C)CCN3C)cc2)n1` (stereo unspecified): the Potency result in assay [1] is “inactive”. For the same compound, the Potency in assay [2] is 1.2 µM (active); in assay [4], 12.9 µM (active).

Turning to `COc1cc(-c2cn(C3CCc4c(F)cccc4N(CC(F)(F)F)C3=O)nn2)ccc1-n1cnc(C)c1` (stereo unspecified), the Potency in assay [1] was 26.8 µM (active); in assay [2] it was 12 µM (active); in assay [4], 18.3 µM (active).

In the case of `COc1cc2ncnc(Oc3ccc(CC(=O)Nc4cnn(C(C)C)c4)cc3)c2cc1OC`, the Potency entry in assay [1] is “inactive”. In addition, the Potency was 13.5 µM (active) in assay [2] and 16.3 µM (active) in assay [4].

For `CCC(CC)C(c1ccc(Nc2nc3ccccc3s2)cc1)n1cncn1` (stereo unspecified), the Potency in assay [1] is 2.39 µM (active); in assay [2], 0.952 µM (active); in assay [4], 18.6 µM (active).

`CC(C)NC(=O)COc1cccc(-c2nc(Nc3ccc4[nH]ncc4c3)c3ccccc3n2)c1`: the Potency was 2.68 µM (active) in assay [1], 0.19 µM (active) in assay [2] and 7.42 µM (active) in assay [4].

Turning to `Cc1cc(NC(=O)NCCN2CCC(O)(Cc3ccccc3)CC2)c2ccccc2n1`, in assay [1], the Potency is 8.49 µM (active). In addition, the Potency result in assay [2], in assay [4] and in assay [5] was “inactive” in each case.

Turning to `O=C1c2ccc(Nc3ccc(F)cc3F)cc2CCc2ccc(OCC(O)CO)cc21` (stereo unspecified), the Potency was 26.8 µM (active) in assay [1], 6.01 µM (active) in assay [2], 16.3 µM (active) in assay [4] and 18.3 µM (active) in assay [5].

Consider `O=C(Nc1nc2ccc([N+](=O)[O-])cc2s1)C1CCCCC1`, for which the Potency in assay [1] is 1.9 µM (active); in assay [2], 19 µM (active); in assay [4], 20.5 µM (active).

For the compound `CC(=O)NCc1cccc(OC[C@@H](O)CNCCc2ccc(NS(=O)(=O)c3ccccc3)cc2)c1`, the Potency is 0.849 µM (active) in assay [1] and 0.674 µM (active) in assay [2]. Further, the Potency result in assay [4] and in assay [5] was “inactive” in each case.
